Test results as given in a collection of fitness landscapes (doi:10.1016/j.celrep.2020.107928).
The full ranking holds about 81,000 sequences; the median of “one-hybrid fitness for binding NBS DNA” is about -0.1, and the highest 2% start at about 0.36. For the sample, the highest values were picked, then their nearest neighbours and some sequences at random.

B1: Caulobacter ParB omega fusion; a variant is named by its letters at X, in order, B8GW30 (parent)
chain: MESVVVGEPGMSEGRRGLGRGLSALLGEVDAAPAQAPGEQLGGSREAPIEILQRNPDQPRRTFREEDLEDLSNSIREKGVLQPILVRPSPDTAGEYQIVAGERAWRAAQRAGLKTVPIMVRELDDLAVLEIGIIENVQRADLNVLEEALSYKVLMEKFERTQENIAQTIGKSXSHVANXMRLLXLPDEVQSYLVSGELTAXHARAIAAAADPVALAKQIIEGGLSVRETEALARKAPNLSAGKSKGGRPPRVKDTDTQALESDLSSVLGLDVSIDHRGSTGTLTITYATLEQLDDLCNRLTRGI

Variants of: B1
Test: one-hybrid fitness for binding NBS DNA (the Noc-binding site; scaled: cognate 1, non-cognate 0); higher = stronger binding
Settings: with NBS DNA site
How it was run: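 Bacterial one-hybrid selection in E. coli USO rpoZ- hisB- pyrF- with a HIS3 reporter carrying the site 19 bp from the promoter, screening Caulobacter ParB libraries with four specificity codons randomised (NNS). Cells grew 48 hours at 37°C on M9-minus-histidine plus 0.1 mM IPTG and 5 mM 3-AT. Plasmids before and after selection were Illumina-sequenced, three replicate libraries pooled, and variants under 10 reads dropped. Fitness is the log change in variant-to-wild-type read ratio, rescaled to cognate 1, non-cognate 0.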

First: LWNA
Second: HNMG
The “one-hybrid fitness for binding NBS DNA” value of the first is lower: no more than 0.2 for the first, 0.257 for the second.

Compared with QRIK, QCGK is lower in “one-hybrid fitness for binding NBS DNA” value: 0.213 for the first, no more than 0.2 for the second.

Going from QRDK to QRAK, the “one-hybrid fitness for binding NBS DNA” value rises from no more than 0.2 to 0.373.

QCNK and QREK cannot be ordered by “one-hybrid fitness for binding NBS DNA” value: no more than 0.2 for the first, no more than 0.2 for the second.

Going from QRNK to QSGK, the “one-hybrid fitness for binding NBS DNA” value falls from 0.488 to no more than 0.2.

First: QRYK
Second: QRGK
The “one-hybrid fitness for binding NBS DNA” value of the first is lower: 0.381 for the first, 0.445 for the second.

Going from QRFK to QCAK, the “one-hybrid fitness for binding NBS DNA” value falls from 0.295 to no more than 0.2.

TYVS and MKIS cannot be ordered by “one-hybrid fitness for binding NBS DNA” value: no more than 0.2 for the first, no more than 0.2 for the second.

KICD and FCSG cannot be ordered by “one-hybrid fitness for binding NBS DNA” value: no more than 0.2 for the first, no more than 0.2 for the second.

Going from FRQA to QRQK, the “one-hybrid fitness for binding NBS DNA” value rises from no more than 0.2 to 0.365.

QCQK and QSQK cannot be ordered by “one-hybrid fitness for binding NBS DNA” value: no more than 0.2 for the first, no more than 0.2 for the second.

Going from GPRT to QSRT, the “one-hybrid fitness for binding NBS DNA” value rises from 0.369 to 0.723.

Compared with QCYT, QSYT is lower in “one-hybrid fitness for binding NBS DNA” value: 0.503 for the first, 0.347 for the second.

Going from GCRT to QCRT, the “one-hybrid fitness for binding NBS DNA” value rises from no more than 0.2 to 0.857.

QPRT and QPYT cannot be ordered by “one-hybrid fitness for binding NBS DNA” value: no more than 0.2 for the first, no more than 0.2 for the second.

Compared with GPYT, QNRT is higher in “one-hybrid fitness for binding NBS DNA” value: no more than 0.2 for the first, 0.292 for the second.

QNYT and VDRR cannot be ordered by “one-hybrid fitness for binding NBS DNA” value: no more than 0.2 for the first, no more than 0.2 for the second.

QPAL and PSKA cannot be ordered by “one-hybrid fitness for binding NBS DNA” value: no more than 0.2 for the first, no more than 0.2 for the second.

SGLS and RPAY cannot be ordered by “one-hybrid fitness for binding NBS DNA” value: no more than 0.2 for the first, no more than 0.2 for the second.

SNWT and PAIL cannot be ordered by “one-hybrid fitness for binding NBS DNA” value: no more than 0.2 for the first, no more than 0.2 for the second.

HYHS and FRPV cannot be ordered by “one-hybrid fitness for binding NBS DNA” value: no more than 0.2 for the first, no more than 0.2 for the second.

Going from PPFR to QLLT, the “one-hybrid fitness for binding NBS DNA” value rises from no more than 0.2 to 0.33.

Going from QLYT to QHLT, the “one-hybrid fitness for binding NBS DNA” value falls from 0.355 to 0.337.

Going from QIPT to QHRT, the “one-hybrid fitness for binding NBS DNA” value rises from no more than 0.2 to 0.681.

Going from QIRT to QHYT, the “one-hybrid fitness for binding NBS DNA” value falls from 0.608 to 0.359.

First: QART
Second: QIYT
The “one-hybrid fitness for binding NBS DNA” value of the first is higher: 0.716 for the first, 0.335 for the second.

Going from QLRT to QALT, the “one-hybrid fitness for binding NBS DNA” value falls from 0.668 to 0.352.

First: QAYT
Second: ALLT
The “one-hybrid fitness for binding NBS DNA” value of the first is higher: 0.322 for the first, no more than 0.2 for the second.

QWRW and HELN cannot be ordered by “one-hybrid fitness for binding NBS DNA” value: no more than 0.2 for the first, no more than 0.2 for the second.

VNET and TDND cannot be ordered by “one-hybrid fitness for binding NBS DNA” value: no more than 0.2 for the first, no more than 0.2 for the second.

QYNF and HKPS cannot be ordered by “one-hybrid fitness for binding NBS DNA” value: no more than 0.2 for the first, no more than 0.2 for the second.

SLTE and AVAW cannot be ordered by “one-hybrid fitness for binding NBS DNA” value: no more than 0.2 for the first, no more than 0.2 for the second.

Going from QTVR to QTKR, the “one-hybrid fitness for binding NBS DNA” value rises from 0.558 to 1.15.

First: NTKR
Second: DTKR
The “one-hybrid fitness for binding NBS DNA” value of the first is lower: 0.255 for the first, 0.321 for the second.

VQPA and YAHE cannot be ordered by “one-hybrid fitness for binding NBS DNA” value: no more than 0.2 for the first, no more than 0.2 for the second.

Going from QHRS to QHYS, the “one-hybrid fitness for binding NBS DNA” value falls from 0.627 to 0.324.

Going from QHRH to QHYH, the “one-hybrid fitness for binding NBS DNA” value falls from 0.494 to no more than 0.2.

Compared with QHRD, QHRP is lower in “one-hybrid fitness for binding NBS DNA” value: 0.234 for the first, 0.201 for the second.

SNPD was tested, and the “one-hybrid fitness for binding NBS DNA” value was no more than 0.2.
